Reference: PubChem BioAssay (NCI)
About 83,000 compounds went through this panel and 20% of them were active in at least one assay; those are over-represented in the sample as a whole.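 48-hour exposure, single concentration, 96-well plates; percent growth endpoint where 0 means no net growth. Active: below 10.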 The source made the active and inactive calls.

Columns and labels:
Test in all cases: NCI-60 one-dose screen, 48 h (100 = growth as untreated, 0 = no growth, -100 = all killed)
Conditions in all cases: 10 µM unless noted
DU-145 prostate = test system: DU-145 prostate
K-562 leukemia = test system: K-562 leukemia
MALME-3M melanoma = test system: MALME-3M melanoma
MDA-MB-231 breast = test system: MDA-MB-231 breast
RXF 393 renal = test system: RXF 393 renal
SF-268 CNS = test system: SF-268 CNS
SF-295 CNS = test system: SF-295 CNS
SF-539 CNS = test system: SF-539 CNS
UACC-257 melanoma = test system: UACC-257 melanoma
M14 melanoma = test system: M14 melanoma
HCT-15 colon = test system: HCT-15 colon
SNB-75 CNS = test system: SNB-75 CNS
SNB-19 CNS = test system: SNB-19 CNS
U251 CNS = test system: U251 CNS
PC-3 prostate = test system: PC-3 prostate
SK-MEL-5 melanoma = test system: SK-MEL-5 melanoma
UACC-62 melanoma = test system: UACC-62 melanoma
LOX IMVI melanoma = test system: LOX IMVI melanoma
SK-MEL-28 melanoma = test system: SK-MEL-28 melanoma
HT29 colon = test system: HT29 colon

Measured: growth

COC(=O)c1c2c(c(C)[n+]([O-])c1C)C(=O)C(NCc1cccc(OC)c1)=CC2=O
inactive: DU-145 prostate 54.8% | K-562 leukemia 13.7% | RXF 393 renal 38.7% | SF-268 CNS 36.8% | SF-295 CNS 69.9% | SF-539 CNS 11.4% | M14 melanoma 12.9% | HCT-15 colon 11.9% | SNB-75 CNS 132% | SNB-19 CNS 19.2% | LOX IMVI melanoma 22% | SK-MEL-28 melanoma 86.6%
active: MALME-3M melanoma -89.9% | MDA-MB-231 breast 5.97% | UACC-257 melanoma -25.5% | U251 CNS -1.83% | PC-3 prostate 6.62% | SK-MEL-5 melanoma -54.8% | UACC-62 melanoma -13.3%

CN(c1cc2ncc(=O)[nH]c2cc1NC(N)=NCc1ccc(Cl)cc1)C1CCCCC1
active: K-562 leukemia 2.83% | U251 CNS -4.07% | LOX IMVI melanoma -45.6%
inactive: DU-145 prostate 71.7% | MALME-3M melanoma 29.9% | MDA-MB-231 breast 19.9% | RXF 393 renal 37.1% | SF-268 CNS 67.9% | SF-295 CNS 95.8% | SF-539 CNS 66.4% | UACC-257 melanoma 106% | M14 melanoma 40.1% | HCT-15 colon 99.9% | SNB-75 CNS 58.2% | SNB-19 CNS 63.5% | PC-3 prostate 64.3% | SK-MEL-5 melanoma 71.5% | UACC-62 melanoma 72.3% | SK-MEL-28 melanoma 52.8%

CCOC(=O)C1=C(N)Oc2c(sc3c(F)cccc23)C1c1ccc(O)cc1 (stereo not drawn)
inactive: DU-145 prostate 66.8% | K-562 leukemia 12.6% | MALME-3M melanoma 54.4% | MDA-MB-231 breast 36.9% | RXF 393 renal 46.1% | SF-268 CNS 37% | SF-295 CNS 56.3% | SF-539 CNS 42.5% | UACC-257 melanoma 49.8% | M14 melanoma 22.9% | HCT-15 colon 24.2% | SNB-75 CNS 31.3% | SNB-19 CNS 48.9% | U251 CNS 37.9% | PC-3 prostate 26% | SK-MEL-5 melanoma 18% | LOX IMVI melanoma 36.4% | SK-MEL-28 melanoma 46%

COc1cc(NS(=O)(=O)c2ccc(-c3cnc(C4CC4)o3)cc2)ccc1F
active: SF-539 CNS 1.5% | SNB-75 CNS -15.8%
inactive: DU-145 prostate 23% | K-562 leukemia 12.2% | MALME-3M melanoma 55.8% | MDA-MB-231 breast 24.2% | RXF 393 renal 12.4% | SF-268 CNS 55.7% | SF-295 CNS 15.6% | UACC-257 melanoma 69% | M14 melanoma 19% | HCT-15 colon 20.9% | SNB-19 CNS 25.6% | U251 CNS 22.1% | PC-3 prostate 33.9% | SK-MEL-5 melanoma 15.5% | UACC-62 melanoma 31.6% | LOX IMVI melanoma 35% | SK-MEL-28 melanoma 65.2%

Cc1ccc(C2=Nc3c(N)ncnc3NC(c3cccc(Nc4ccnc5cc(C(F)(F)F)ccc45)c3)C2)cc1 (stereo not drawn)
active: K-562 leukemia 5.65% | RXF 393 renal 0.783% | HCT-15 colon 6.14%
inactive: DU-145 prostate 64.9% | MALME-3M melanoma 35.3% | MDA-MB-231 breast 29.6% | SF-268 CNS 40.1% | SF-295 CNS 25% | SF-539 CNS 56.1% | UACC-257 melanoma 51.7% | M14 melanoma 16% | SNB-75 CNS 21.7% | SNB-19 CNS 43.6% | U251 CNS 31.1% | PC-3 prostate 16.1% | SK-MEL-5 melanoma 12.1% | UACC-62 melanoma 48.7% | LOX IMVI melanoma 26.7% | SK-MEL-28 melanoma 52.3%

Cc1cn(-c2cc(NC(=O)c3cncc(C#Cc4cnc(N)c5ncccc45)c3)cc(C(F)(F)F)c2)cn1
inactive: DU-145 prostate 93.7% | MALME-3M melanoma 23.8% | MDA-MB-231 breast 47.1% | RXF 393 renal 59.6% | SF-268 CNS 67.2% | SF-295 CNS 91% | SF-539 CNS 72.3% | UACC-257 melanoma 62.5% | M14 melanoma 29.8% | HCT-15 colon 59.6% | SNB-75 CNS 89.4% | SNB-19 CNS 106% | U251 CNS 85.7% | PC-3 prostate 84.7% | SK-MEL-5 melanoma 18.3% | UACC-62 melanoma 35.2% | LOX IMVI melanoma 21.5% | SK-MEL-28 melanoma 40.5%
active: K-562 leukemia 5.81%

O=C1/C(=C\c2ccc3nccnc3c2)SC(=S)N1CCc1ccc(O)cc1
inactive: DU-145 prostate 59.6% | K-562 leukemia 96.9% | MALME-3M melanoma 75.7% | MDA-MB-231 breast 88.7% | RXF 393 renal 93% | SF-268 CNS 90.8% | SF-295 CNS 105% | SF-539 CNS 82.2% | UACC-257 melanoma 81.9% | M14 melanoma 85.5% | HCT-15 colon 78.3% | SNB-75 CNS 66% | SNB-19 CNS 94% | U251 CNS 99.3% | PC-3 prostate 89.7% | SK-MEL-5 melanoma 98.7% | UACC-62 melanoma 84.5% | LOX IMVI melanoma 79.4% | SK-MEL-28 melanoma 103%

COC(=O)c1c(C)nc(C)c2c1C(=O)C(Br)=C(NCc1ccccc1)C2=O
inactive: DU-145 prostate 38% | K-562 leukemia 21% | MDA-MB-231 breast 14.8% | RXF 393 renal 52.4% | SF-268 CNS 33% | SF-295 CNS 30.1% | M14 melanoma 14% | HCT-15 colon 11.6% | SNB-75 CNS 100% | SNB-19 CNS 41.7% | PC-3 prostate 16.1% | SK-MEL-28 melanoma 56.4%
active: MALME-3M melanoma -75.4% | SF-539 CNS 7.13% | UACC-257 melanoma -7.87% | SK-MEL-5 melanoma -96.5% | LOX IMVI melanoma 6.45%

CC(=O)/C(=C\c1c(-c2ccccc2)[nH]c2ccccc12)S(C)(=O)=O
active: K-562 leukemia -25.7% | RXF 393 renal -5.08% | SF-295 CNS 3.77% | SF-539 CNS -34.8% | M14 melanoma 3.01% | SNB-75 CNS -28.8% | SK-MEL-5 melanoma -6.28%
inactive: DU-145 prostate 13.2% | MALME-3M melanoma 32.9% | MDA-MB-231 breast 32.3% | SF-268 CNS 41.6% | UACC-257 melanoma 59.8% | HCT-15 colon 19.3% | SNB-19 CNS 23.2% | U251 CNS 15.3% | PC-3 prostate 21.6% | UACC-62 melanoma 17.5% | LOX IMVI melanoma 33.1% | SK-MEL-28 melanoma 34.4%

CCN1C(=S)N(c2ccccc2)C2C1NN=c1s/c(=C3\C(=O)N(C(C)C)c4ccccc43)c(=O)n12 (stereo not drawn)
inactive: DU-145 prostate 58% | K-562 leukemia 87.2% | MALME-3M melanoma 60.7% | MDA-MB-231 breast 36.5% | RXF 393 renal 107% | SF-268 CNS 95.8% | SF-295 CNS 98.9% | SF-539 CNS 10.4% | UACC-257 melanoma 92.7% | M14 melanoma 81.8% | HCT-15 colon 93.3% | SNB-75 CNS 61% | SNB-19 CNS 81.9% | U251 CNS 64.6% | PC-3 prostate 79.3% | SK-MEL-5 melanoma 92.1% | UACC-62 melanoma 83.5% | LOX IMVI melanoma 47.5% | SK-MEL-28 melanoma 102%

O=C1/C=C/[C@@H](O)[C@@H]2C[C@@H](O)C[C@H]2/C=C/CCC[C@H](CCc2ccccc2)O1
inactive: DU-145 prostate 14.1% | K-562 leukemia 17.7% | SF-268 CNS 16.6% | SF-539 CNS 26.3% | UACC-257 melanoma 25.4% | HCT-15 colon 11% | SNB-75 CNS 28.9% | SNB-19 CNS 31.4% | U251 CNS 20.1% | PC-3 prostate 16.7% | UACC-62 melanoma 23.7%
active: MALME-3M melanoma -14.2% | MDA-MB-231 breast -65.1% | RXF 393 renal -4.18% | SF-295 CNS 1.38% | HT29 colon 3.12% | SK-MEL-5 melanoma -92.9% | LOX IMVI melanoma -59.1% | SK-MEL-28 melanoma -2.32%

O=C1NC(=C(Cl)Cl)/C(=N\S(=O)(=O)NCc2ccccc2)N1
inactive: DU-145 prostate 105% | K-562 leukemia 81.4% | MALME-3M melanoma 104% | MDA-MB-231 breast 115% | RXF 393 renal 113% | SF-268 CNS 102% | SF-295 CNS 114% | SF-539 CNS 93.7% | UACC-257 melanoma 85.6% | HCT-15 colon 105% | HT29 colon 108% | SNB-75 CNS 84.6% | SNB-19 CNS 91.2% | PC-3 prostate 95.6% | SK-MEL-5 melanoma 96.6% | UACC-62 melanoma 85.5% | LOX IMVI melanoma 93.8% | SK-MEL-28 melanoma 103%

COc1ccc(OC)c(-c2nc(SCC(=O)c3ccc(C#N)cc3)[nH]c(=O)c2C#N)c1
inactive: DU-145 prostate 99.6% | K-562 leukemia 111% | MALME-3M melanoma 97.8% | MDA-MB-231 breast 101% | RXF 393 renal 105% | SF-268 CNS 93.3% | SF-295 CNS 99.5% | SF-539 CNS 93.8% | UACC-257 melanoma 99.9% | HCT-15 colon 96.9% | HT29 colon 108% | SNB-75 CNS 93.7% | SNB-19 CNS 97.6% | U251 CNS 103% | PC-3 prostate 94.5% | SK-MEL-5 melanoma 106% | UACC-62 melanoma 94.7% | LOX IMVI melanoma 94.7% | SK-MEL-28 melanoma 102%
